# Results: PubChem BioAssay AID1159580 (chemical genetic matrix, 2015)
# Out of some 5,500 compounds screened, about 2,000 (36%) were called active. Not shown: some 18% with an inconclusive outcome. This is one part of the list. Unmarked numbers belong to inactive results. Cut-off read from the data, not from the text of the source: active = normalized growth mostly below about 0.91 (no sharp cut-off); inconclusive = no clear call, values can overlap the other calls; inactive = mostly above about 0.92.
# Assay: chemical genetic growth profiling, strain panel (AID 1159580);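 note: tested at 20 µM; growth read once vehicle control cultures reached saturation at 30 °C; 1 = growth at the plate median or of vehicle wells; lower values mean less growth of the strain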
# Conditions: growth OD
# [1] = S. cerevisiae deletion strains, locus YHR030C, strain SLT2, active compounds read low
structure (smiles),measurement,setting,value
CCCCCCNC(=O)n1cc(F)c(=O)[nH]c1=O,normalized growth,"S. cerevisiae deletion strains, locus YAL021C, strain ccr4, active compounds read low",0.934
same,normalized growth,"S. cerevisiae deletion strains, locus YAL026C, strain drs2, active compounds read low",0.849 (active)
same,normalized growth,"S. cerevisiae deletion strains, locus YAL030W, strain snc1, active compounds read low",0.96
same,normalized growth,"S. cerevisiae deletion strains, locus YBL061C, strain skt5, active compounds read low",0.972
same,normalized growth,"S. cerevisiae deletion strains, locus YBR009C, strain hhf1, active compounds read low",0.861 (active)
same,normalized growth,"S. cerevisiae deletion strains, locus YBR023C, strain chs3, active compounds read low",0.937
same,normalized growth,"S. cerevisiae deletion strains, locus YBR171W, strain sec66, active compounds read low",0.996
same,normalized growth,"S. cerevisiae deletion strains, locus YBR231C, strain swc5, active compounds read low",0.988
same,normalized growth,"S. cerevisiae deletion strains, locus YBR279W, strain paf1, active compounds read low",0.834 (active)
same,normalized growth,"S. cerevisiae deletion strains, locus YCL011C, strain gbp2, active compounds read low",0.91
same,normalized growth,"S. cerevisiae deletion strains, locus YCL016C, strain dcc1, active compounds read low",0.86 (active)
same,normalized growth,"S. cerevisiae deletion strains, locus YCL069W, strain vba3, active compounds read low",0.842 (active)
same,normalized growth,"S. cerevisiae deletion strains, locus YCR088W, strain abp1, active compounds read low",0.934
same,normalized growth,"S. cerevisiae deletion strains, locus YDL005C, strain med2, active compounds read low",0.941
same,normalized growth,"S. cerevisiae deletion strains, locus YDL040C, strain nat1, active compounds read low",0.991
same,normalized growth,"S. cerevisiae deletion strains, locus YDR001C, strain nth1, active compounds read low",0.995
same,normalized growth,"S. cerevisiae deletion strains, locus YDR069C, strain doa4, active compounds read low",0.803 (active)
same,normalized growth,"S. cerevisiae deletion strains, locus YDR137W, strain rgp1, active compounds read low",0.553 (active)
same,normalized growth,"S. cerevisiae deletion strains, locus YDR159W, strain sac3, active compounds read low",1.22 [resistant] (active)
same,normalized growth,"S. cerevisiae deletion strains, locus YDR195W, strain ref2",0.678 (active)
same,normalized growth,"S. cerevisiae deletion strains, locus YDR297W, strain sur2, active compounds read low",0.978
same,normalized growth,"S. cerevisiae deletion strains, locus YDR334W, strain swr1, active compounds read low",0.93
same,normalized growth,"S. cerevisiae deletion strains, locus YDR335W, strain msn5, active compounds read low",0.782 (active)
same,normalized growth,"S. cerevisiae deletion strains, locus YDR392W, strain spt3, active compounds read low",0.776
same,normalized growth,"S. cerevisiae deletion strains, locus YEL003W, strain gim4, active compounds read low",0.895 (active)
same,normalized growth,"S. cerevisiae deletion strains, locus YEL037C, strain rad23, active compounds read low",0.894 (active)
same,normalized growth,"S. cerevisiae deletion strains, locus YEL061C, strain CIN8 (second series), active compounds read low",0.95
same,normalized growth,"S. cerevisiae deletion strains, locus YER015W, strain faa2, active compounds read low",0.889 (active)
same,normalized growth,"S. cerevisiae deletion strains, locus YER016W, strain bim1, active compounds read low",0.899 (active)
same,normalized growth,"S. cerevisiae deletion strains, locus YER111C, strain swi4, active compounds read low",0.923
same,normalized growth,"S. cerevisiae deletion strains, locus YER155C, strain BEM2 (second series), active compounds read low",0.767 (active)
same,normalized growth,"S. cerevisiae deletion strains, locus YFR010W, strain ubp6, active compounds read low",0.757 (active)
same,normalized growth,"S. cerevisiae deletion strains, locus YGL167C, strain pmr1, active compounds read low",0.918
same,normalized growth,"S. cerevisiae deletion strains, locus YGL173C, strain kem1, active compounds read low",0.897 (active)
same,normalized growth,"S. cerevisiae deletion strains, locus YGL227W, strain vid30, active compounds read low",0.99
same,normalized growth,"S. cerevisiae deletion strains, locus YGL240W, strain doc1, active compounds read low",0.971
same,normalized growth,"S. cerevisiae deletion strains, locus YGL253W, strain hxk2, active compounds read low",0.613 (active)
same,normalized growth,"S. cerevisiae deletion strains, locus YHR013C, strain ard1, active compounds read low",0.933
same,normalized growth,"S. cerevisiae deletion strains, locus YHR027C, strain rpn1, active compounds read low",0.911 (active)
same,normalized growth,[1],0.532 (active)
same,normalized growth,"S. cerevisiae deletion strains, locus YHR079C, strain IRE1, active compounds read low",0.45 (active)
same,normalized growth,"S. cerevisiae deletion strains, locus YHR142W, strain chs7, active compounds read low",0.741 (active)
same,normalized growth,"S. cerevisiae deletion strains, locus YJL092W, strain hpr5, active compounds read low",0.912 (active)
same,normalized growth,"S. cerevisiae deletion strains, locus YJL095W, strain BCK1 (second series), active compounds read low",0.945
same,normalized growth,"S. cerevisiae deletion strains, locus YJL095W, strain BCK1, active compounds read low",0.541 (active)
same,normalized growth,"S. cerevisiae deletion strains, locus YJL115W, strain asf1, active compounds read low",0.941
same,normalized growth,"S. cerevisiae deletion strains, locus YJL129C, strain trk1, active compounds read low",0.76 (active)
same,normalized growth,"S. cerevisiae deletion strains, locus YJL154C, strain vps35, active compounds read low",0.943
same,normalized growth,"S. cerevisiae deletion strains, locus YJL164C, strain tpk1, active compounds read low",0.865 (active)
same,normalized growth,"S. cerevisiae deletion strains, locus YJL166W, strain qcr8, active compounds read low",0.902 (active)
same,normalized growth,"S. cerevisiae deletion strains, locus YJR066W, strain TOR1, active compounds read low",0.407 (active)
same,normalized growth,"S. cerevisiae deletion strains, locus YKL160W, strain elf1, active compounds read low",0.907
same,normalized growth,"S. cerevisiae deletion strains, locus YKR026C, strain gcn3, active compounds read low",0.993
same,normalized growth,"S. cerevisiae deletion strains, locus YKR091W, strain srl3, active compounds read low",0.975
same,normalized growth,"S. cerevisiae deletion strains, locus YLL001W, strain dnm1, active compounds read low",0.773 (active)
same,normalized growth,"S. cerevisiae deletion strains, locus YLL026W, active compounds read low",0.974
same,normalized growth,"S. cerevisiae deletion strains, locus YLL041C, strain sdh2, active compounds read low",0.979
same,normalized growth,"S. cerevisiae deletion strains, locus YLR027C, strain aat2, active compounds read low",0.956
same,normalized growth,"S. cerevisiae deletion strains, locus YLR113W, strain HOG1, active compounds read low",0.607 (active)
same,normalized growth,"S. cerevisiae deletion strains, locus YLR221C, strain rsa3, active compounds read low",0.697 (active)
same,normalized growth,"S. cerevisiae deletion strains, locus YLR258W, strain gsy2, active compounds read low",0.884 (active)
same,normalized growth,"S. cerevisiae deletion strains, locus YLR262C, strain YPT6 (second series), active compounds read low",0.528 (active)
same,normalized growth,"S. cerevisiae deletion strains, locus YLR320W, strain mms22, active compounds read low",0.733 (active)
same,normalized growth,"S. cerevisiae deletion strains, locus YLR342W, strain FKS1, active compounds read low",0.938
same,normalized growth,"S. cerevisiae deletion strains, locus YLR357W, strain rsc2, active compounds read low",0.803 (active)
same,normalized growth,"S. cerevisiae deletion strains, locus YLR370C, strain arc18, active compounds read low",0.923
same,normalized growth,"S. cerevisiae deletion strains, locus YLR384C, strain iki3, active compounds read low",0.963
same,normalized growth,"S. cerevisiae deletion strains, locus YML120C, strain ndi1, active compounds read low",0.92
same,normalized growth,"S. cerevisiae deletion strains, locus YMR058W, strain fet3, active compounds read low",0.926
same,normalized growth,"S. cerevisiae deletion strains, locus YMR125W, strain sto1, active compounds read low",0.958
same,normalized growth,"S. cerevisiae deletion strains, locus YMR129W, active compounds read low",0.987
same,normalized growth,"S. cerevisiae deletion strains, locus YMR205C, strain PFK2, active compounds read low",0.898
same,normalized growth,"S. cerevisiae deletion strains, locus YMR231W, strain pep5, active compounds read low",0.942
same,normalized growth,"S. cerevisiae deletion strains, locus YNL071W, strain lat1, active compounds read low",0.891 (active)
same,normalized growth,"S. cerevisiae deletion strains, locus YNL183C, strain NPR1, active compounds read low",0.48 (active)
same,normalized growth,"S. cerevisiae deletion strains, locus YNL209W, strain ssb2, active compounds read low",0.959
same,normalized growth,"S. cerevisiae deletion strains, locus YNL248C, strain rpa49, active compounds read low",0.589 (active)
same,normalized growth,"S. cerevisiae deletion strains, locus YNL322C, strain KRE1 (second series), active compounds read low",0.936
same,normalized growth,"S. cerevisiae deletion strains, locus YNR049C, strain mso1, active compounds read low",0.931
same,normalized growth,"S. cerevisiae deletion strains, locus YOR001W, strain rrp6, active compounds read low",0.257 (active)
same,normalized growth,"S. cerevisiae deletion strains, locus YOR070C, strain gyp1, active compounds read low",0.958
same,normalized growth,"S. cerevisiae deletion strains, locus YOR080W, strain dia2, active compounds read low",0.968
same,normalized growth,"S. cerevisiae deletion strains, locus YOR083W, strain WHI5, active compounds read low",0.84 (active)
same,normalized growth,"S. cerevisiae deletion strains, locus YOR106W, strain vam3, active compounds read low",0.668 (active)
same,normalized growth,"S. cerevisiae deletion strains, locus YOR231W, strain MKK1, active compounds read low",0.41 (active)
same,normalized growth,"S. cerevisiae deletion strains, locus YOR265W, strain rbl2, active compounds read low",0.968
same,normalized growth,"S. cerevisiae deletion strains, locus YOR270C, strain vph1, active compounds read low",0.518 (active)
same,normalized growth,"S. cerevisiae deletion strains, locus YOR290C, strain snf2, active compounds read low",0.723 (active)
same,normalized growth,"S. cerevisiae deletion strains, locus YPL051W, strain arl3, active compounds read low",0.843 (active)
same,normalized growth,"S. cerevisiae deletion strains, locus YPL078C, strain atp4, active compounds read low",0.77 (active)
same,normalized growth,"S. cerevisiae deletion strains, locus YPL106C, strain sse1, active compounds read low",0.722 (active)
same,normalized growth,"S. cerevisiae deletion strains, locus YPL240C, strain hsp82, active compounds read low",0.978
same,normalized growth,"S. cerevisiae deletion strains, locus YPL256C, strain CLN2, active compounds read low",0.564 (active)
CN(C)c1ccc(C(=O)NN)cc1,normalized growth,"S. cerevisiae deletion strains, locus YAL013W, strain DEP1, active compounds read low",1.02
same,normalized growth,"S. cerevisiae deletion strains, locus YBR229C, strain ROT2, active compounds read low",1.02
same,normalized growth,"S. cerevisiae deletion strains, locus YDL101C, strain DUN1, active compounds read low",1.02
same,normalized growth,"S. cerevisiae deletion strains, locus YDL134C, strain PPH21, active compounds read low",1.01
same,normalized growth,"S. cerevisiae deletion strains, locus YDR150W, strain NUM1, active compounds read low",0.924
same,normalized growth,"S. cerevisiae deletion strains, locus YEL061C, strain CIN8, active compounds read low",0.99
same,normalized growth,"S. cerevisiae deletion strains, locus YGR078C, strain PAC10, active compounds read low",1.01
same,normalized growth,[1],1.08
same,normalized growth,"S. cerevisiae deletion strains, locus YHR087W, strain rtc3, active compounds read low",1.03
same,normalized growth,"S. cerevisiae deletion strains, locus YJL187C, strain SWE1, active compounds read low",1.01
same,normalized growth,"S. cerevisiae deletion strains, locus YJR043C, strain POL32, active compounds read low",1.02
same,normalized growth,"S. cerevisiae deletion strains, locus YJR075W, strain HOC1, active compounds read low",1
same,normalized growth,"S. cerevisiae deletion strains, locus YKL190W, strain CNB1, active compounds read low",1.01
same,normalized growth,"S. cerevisiae deletion strains, locus YLR039C, strain RIC1, active compounds read low",1.14
same,normalized growth,"S. cerevisiae deletion strains, locus YLR058C, strain SHM2 (second series), active compounds read low",1.02
same,normalized growth,"S. cerevisiae deletion strains, locus YLR085C, strain ARP6, active compounds read low",0.96
same,normalized growth,"S. cerevisiae deletion strains, locus YLR262C, strain YPT6, active compounds read low",1.15
same,normalized growth,"S. cerevisiae deletion strains, locus YML094W, strain GIM5, active compounds read low",1.01
same,normalized growth,"S. cerevisiae deletion strains, locus YMR219W, strain ESC1, active compounds read low",1.01
same,normalized growth,"S. cerevisiae deletion strains, locus YMR263W, strain SAP30, active compounds read low",0.992
same,normalized growth,"S. cerevisiae deletion strains, locus YNL153C, strain GIM3, active compounds read low",1.02
same,normalized growth,"S. cerevisiae deletion strains, locus YNL298W, strain CLA4 (second series), active compounds read low",1
same,normalized growth,"S. cerevisiae deletion strains, locus YNL322C, strain KRE1, active compounds read low",1
same,normalized growth,"S. cerevisiae deletion strains, locus YNR030W, strain Alg12, active compounds read low",1.01
same,normalized growth,"S. cerevisiae deletion strains, locus YPL055C, strain LGE1, active compounds read low",0.954
same,normalized growth,"S. cerevisiae deletion strains, locus YPL241C, strain CIN2, active compounds read low",0.997
same,normalized growth,"S. cerevisiae deletion strains, locus YPR135W, strain CTF4, active compounds read low",1
same,normalized growth,"S. cerevisiae strains, strain wild type, active compounds read low",1.02
